Results reported in PubChem BioAssay AID720576 (National Center for Advancing Translational Sciences (NCATS), 2013).
The list shows a part of the results. Entries that show only a call come without a potency. Inconclusive results are not listed. Calls of active or inactive are those of the source. Calls come from the whole dose curve; as a rule, active = well fitted inhibition curve with a large enough effect; inconclusive = small, poorly fitted or top-dose-only effect; inactive = no such curve, though single readings can be large or run the other way.

Assay: qHTS Assay for Inhibitors of Hepatitis C Virus (HCV): Cytotoxicity Counterscreen for Cherry-picked Compounds
Description: Hepatitis C virus (HCV) infects about 200 million people in the world. Many infected people progress to chronic liver disease including cirrhosis with a risk of developing liver cancer. To date, there is no effective vaccine for hepatitis C. Current therapy based on interferon is only effective in about half of the patients and is associated with significant adverse effects. The fraction of people with HCV who can complete a successful treatment is estimated to be no more than 10 percent. Recent development of direct-acting antivirals against HCV, such as protease and polymerase inhibitors, is promising but still requires combination with peginterferon and ribavirin for maximal efficacy. In addition, these agents are associated with high rate of resistance and many have significant side effects. Due to the lack of a culture system for infectious HCV, the search for new HCV drugs has been greatly hampered. […] High-throughput screening (HTS) with an infectious HCV system would cover the complete spectrum of potentially druggable targets in all stages of HCV lifecycle, and would have more biological relevance than other cell-based assays. […]
Cells were plated in a 1536-wel tissue culture grade plates at a final concentration of 1,000 cells/well (3 uL volume). […] The luminescence signal was read for 15 sec using the PerkinElmer ViewLux plate reader.
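Note: 44 h compound exposure; nearly all actives have a fitted effect of over 55% in size.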

| Compound | Potency |
| --- | --- |
| CC1=CC(=Cc2sc3ccccc3[n+]2C)C=C(C)O1 | 7.05 µM (active) |
| CC[N+]1(C)CCCC(OC(=O)C(O)(c2ccccc2)c2ccccc2)C1 (configuration not stated) | inactive |
